According to PubChem BioAssay (NCI):
This is part of a sample that, as a whole, favours compounds with a hit. Of some 83,000 tested, about 20% had one in any assay.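 Each cell line was grown in a 96-well plate and treated with one concentration of compound for 48 hours. Values below 10 were considered active.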 Calls of active or inactive are those of the source.

Legend:
Assay in all cases: NCI-60 one-dose screen, 48 h (100 = growth as untreated, 0 = no growth, -100 = all killed)
Settings in all cases: 10 µM unless noted
NCI-H23 lung = tested on: NCI-H23 lung
NCI-H226 lung = tested on: NCI-H226 lung
NCI-H322M lung = tested on: NCI-H322M lung
HOP-62 NSCLC = tested on: HOP-62 NSCLC
NCI-H460 lung = tested on: NCI-H460 lung
HOP-92 NSCLC = tested on: HOP-92 NSCLC
NCI-H522 lung = tested on: NCI-H522 lung
A549/ATCC NSCLC = tested on: A549/ATCC NSCLC
786-0 renal = tested on: 786-0 renal
COLO 205 colon = tested on: COLO 205 colon

Measured: growth

COc1cccc(/C=C2\C=C(c3ccccc3)N(Cc3ccccc3)C2=O)c1
inactive: NCI-H23 lung 71.1% | NCI-H226 lung 73% | NCI-H322M lung 51% | HOP-62 NSCLC 69.4% | NCI-H460 lung 72.3% | HOP-92 NSCLC 18.1% | NCI-H522 lung 56.4% | A549/ATCC NSCLC 47.9% | 786-0 renal 57.3% | COLO 205 colon 74.3%

Cc1ccc2sc3c(NCCCN)nc4ccccc4c3c(=O)c2c1
active: NCI-H460 lung -54.2% | COLO 205 colon -42.9%
inactive: NCI-H23 lung 79.9% | NCI-H226 lung 93.5% | NCI-H322M lung 69.2% | HOP-62 NSCLC 69.1% | HOP-92 NSCLC 44.8% | NCI-H522 lung 59.4% | A549/ATCC NSCLC 43.5% | 786-0 renal 76.7%

O=C(CCc1nnc(-c2c(Cl)cccc2Cl)o1)c1nc2ccccc2[nH]1
active: HOP-92 NSCLC 6.67%
inactive: NCI-H23 lung 61.9% | NCI-H226 lung 83.7% | NCI-H322M lung 76% | HOP-62 NSCLC 71.6% | NCI-H460 lung 77.3% | NCI-H522 lung 49.8% | A549/ATCC NSCLC 69.7% | 786-0 renal 73.8% | COLO 205 colon 62.6%

CCn1cnc2c1c(=O)[nH]c(=O)n2CC1CCC(CNS(=O)(=O)c2ccc(OC3CCOCC3)c(F)c2)CC1 (stereo not given)
inactive: NCI-H23 lung 57.5% | NCI-H226 lung 55.7% | NCI-H322M lung 66.7% | HOP-62 NSCLC 36.5% | NCI-H460 lung 72.6% | HOP-92 NSCLC 31% | NCI-H522 lung 39.4% | A549/ATCC NSCLC 54.9% | 786-0 renal 47.4% | COLO 205 colon 45.3%

Cc1nc2ccccc2n1-c1ncnc2c1CC(C)c1ccccc1N2C (stereo not given)
inactive: NCI-H23 lung 85.6% | NCI-H226 lung 89.7% | NCI-H322M lung 97.8% | HOP-62 NSCLC 68.4% | NCI-H460 lung 102% | HOP-92 NSCLC 51.4% | NCI-H522 lung 72.5% | A549/ATCC NSCLC 70.8% | 786-0 renal 92% | COLO 205 colon 88%

O=C(S)CNC(=O)c1ccccc1
inactive: NCI-H23 lung 94.3% | NCI-H226 lung 101% | NCI-H322M lung 95.1% | HOP-62 NSCLC 92.7% | NCI-H460 lung 105% | HOP-92 NSCLC 74.7% | NCI-H522 lung 86.4% | A549/ATCC NSCLC 99.8% | 786-0 renal 98.1% | COLO 205 colon 107%

FC(F)(F)c1cc(Nc2ccc3c(OCCCN4CCOCC4)cccc3n2)ccc1Cl
active: 786-0 renal -42.1% | COLO 205 colon -38.1%
inactive: NCI-H23 lung 60.8% | NCI-H226 lung 68.5% | NCI-H322M lung 51.5% | HOP-62 NSCLC 51.2% | NCI-H460 lung 17.3% | HOP-92 NSCLC 60.2% | NCI-H522 lung 49.5% | A549/ATCC NSCLC 30.5%

C=CCc1cc(C)ccc1NC(C(=O)NCC(=O)OC)c1ccccc1 (stereo not given)
inactive: NCI-H23 lung 93.7% | NCI-H226 lung 95.1% | NCI-H322M lung 95.3% | HOP-62 NSCLC 85.5% | NCI-H460 lung 116% | HOP-92 NSCLC 103% | NCI-H522 lung 96.4% | A549/ATCC NSCLC 93% | 786-0 renal 94.1% | COLO 205 colon 100%

O=C(O)CCC(=O)Nc1nnc(-c2ccccc2)s1
inactive: NCI-H23 lung 99.7% | NCI-H226 lung 116% | NCI-H322M lung 105% | HOP-62 NSCLC 94.2% | NCI-H460 lung 104% | HOP-92 NSCLC 93.1% | NCI-H522 lung 80.1% | A549/ATCC NSCLC 102% | 786-0 renal 92.9% | COLO 205 colon 108%

CCOC(=O)CCN(C(=O)Nc1ccccc1)C1CCCCC1
inactive: NCI-H23 lung 102% | NCI-H226 lung 115% | NCI-H322M lung 110% | HOP-62 NSCLC 86.8% | NCI-H460 lung 102% | HOP-92 NSCLC 111% | NCI-H522 lung 99.2% | A549/ATCC NSCLC 132% | 786-0 renal 91.5% | COLO 205 colon 139%

COC(=O)c1ccc2[nH]c(O)c(C(=Nc3ccc(N(C)C(=O)CN4CCN(C)CC4)cc3)c3ccccc3)c2c1
inactive: NCI-H23 lung 31.1% | NCI-H226 lung 19% | NCI-H322M lung 76.8% | HOP-62 NSCLC 26.1% | NCI-H460 lung 24.9% | HOP-92 NSCLC 59.7% | NCI-H522 lung 50.3% | A549/ATCC NSCLC 39.4% | COLO 205 colon 11.4%
active: 786-0 renal 1.61%

CCOC(=O)Nc1ccc(-c2nc(-c3cccc(OC)c3)c(-c3ccnc(Br)c3)[nH]2)cc1
inactive: NCI-H23 lung 31.7% | NCI-H226 lung 46.4% | NCI-H322M lung 45.7% | HOP-62 NSCLC 30.2% | NCI-H460 lung 27.2% | HOP-92 NSCLC 42.2% | NCI-H522 lung 30.2% | A549/ATCC NSCLC 36.9% | COLO 205 colon 49.2%
active: 786-0 renal 9.61%

C=C1CC[C@H](C(C)C)[C@@H]2[C@H]1[C@H]1CC(=C)[C@@H](O)CC[C@@](C)(O)[C@@H]2O1
inactive: NCI-H23 lung 81.6% | NCI-H226 lung 95.2% | NCI-H322M lung 95.4% | HOP-62 NSCLC 84.3% | NCI-H460 lung 108% | HOP-92 NSCLC 86.3% | NCI-H522 lung 89.5% | A549/ATCC NSCLC 86.2% | 786-0 renal 82.6% | COLO 205 colon 117%

c1ccc2cc(C[n+]3ccn(CCCCCCn4cc[n+](Cc5ccc6ccccc6c5)c4)c3)ccc2c1
inactive: NCI-H23 lung 30.5% | NCI-H226 lung 69.6% | NCI-H322M lung 76.2% | HOP-62 NSCLC 55.8% | NCI-H460 lung 24.6% | HOP-92 NSCLC 59.9% | NCI-H522 lung 33.1% | A549/ATCC NSCLC 38.6% | 786-0 renal 83.6% | COLO 205 colon 27.9%

COc1cc(C(=O)N/N=C/c2cc3cc(OCc4ccccc4)ccc3nc2OC)cc(OC)c1OC
inactive: NCI-H23 lung 90.2% | NCI-H226 lung 78.4% | NCI-H322M lung 98% | HOP-62 NSCLC 83% | NCI-H460 lung 78.7% | HOP-92 NSCLC 66.7% | NCI-H522 lung 70.2% | A549/ATCC NSCLC 82.2% | 786-0 renal 85.5% | COLO 205 colon 102%

COc1cccc2c(=O)c3c(sc12)c(NCCCN)nc1ccccc13
inactive: NCI-H23 lung 59.7% | NCI-H226 lung 63.4% | NCI-H322M lung 64.4% | HOP-62 NSCLC 53.2% | HOP-92 NSCLC 45.7% | NCI-H522 lung 56.5% | A549/ATCC NSCLC 36.3% | 786-0 renal 68.2%
active: NCI-H460 lung -30.1% | COLO 205 colon -24.6%

Cc1cccc(NC2=C(Cl)C(=O)c3nc(C)ccc3C2=O)c1
active: NCI-H23 lung -27.8% | NCI-H226 lung -0.0359% | NCI-H460 lung 5.47% | HOP-92 NSCLC -68.7% | NCI-H522 lung -24% | 786-0 renal 3.53%
inactive: NCI-H322M lung 13.5% | HOP-62 NSCLC 42.8% | A549/ATCC NSCLC 16.7% | COLO 205 colon 111%

COC(=O)C(Cc1ccccc1)NC(=O)NC(=O)NC(=O)CI (stereo not given)
active: HOP-92 NSCLC -26% | NCI-H522 lung -82.1% | 786-0 renal -3.88%
inactive: NCI-H23 lung 63.2% | NCI-H226 lung 82.9% | NCI-H322M lung 108% | HOP-62 NSCLC 102% | NCI-H460 lung 92.3% | A549/ATCC NSCLC 99.8% | COLO 205 colon 25.4%

Cc1ccc(/C=C2\Oc3ccc(O)c(O)c3C2=O)cc1
inactive: NCI-H23 lung 36.6% | NCI-H226 lung 62.2% | NCI-H322M lung 58% | HOP-62 NSCLC 44.8% | NCI-H460 lung 43.4% | HOP-92 NSCLC 35.9% | NCI-H522 lung 13.6% | A549/ATCC NSCLC 73.1% | 786-0 renal 52.5% | COLO 205 colon 107%

NC1=C(c2nn[nH]n2)C(c2ccccc2Cl)c2ccc3ccccc3c2O1 (stereo not given)
inactive: NCI-H23 lung 76.3% | NCI-H226 lung 76.8% | NCI-H322M lung 89.9% | HOP-62 NSCLC 66.5% | NCI-H460 lung 87.5% | HOP-92 NSCLC 69.7% | NCI-H522 lung 35.5% | A549/ATCC NSCLC 83.3% | 786-0 renal 82.7% | COLO 205 colon 86.8%

O=[N+]([O-])c1ccccc1NCSc1ccc(Cl)cc1
inactive: NCI-H23 lung 91.2% | NCI-H226 lung 91% | NCI-H322M lung 98.1% | HOP-62 NSCLC 124% | NCI-H460 lung 95.8% | HOP-92 NSCLC 78.3% | NCI-H522 lung 90.7% | A549/ATCC NSCLC 91.3% | 786-0 renal 87.6% | COLO 205 colon 116%

COC(=O)Nc1ccc(-c2nc(-c3cccc(OC)c3)c(-c3ccnc(Br)c3)[nH]2)cc1
inactive: NCI-H23 lung 67.7% | NCI-H226 lung 59.1% | NCI-H322M lung 62.2% | HOP-62 NSCLC 59.4% | NCI-H460 lung 61.2% | HOP-92 NSCLC 62.8% | NCI-H522 lung 57.9% | A549/ATCC NSCLC 54.4% | 786-0 renal 37.4% | COLO 205 colon 79.7%

CCCCn1c(-c2ccc(C(=O)O/N=C(\N)c3ccc(OC)cc3)cc2)nc(-c2ccccc2)c1-c1ccccc1
active: NCI-H23 lung -41.9% | NCI-H460 lung -32.3% | HOP-92 NSCLC -68.7% | NCI-H522 lung -63.2% | A549/ATCC NSCLC -31.7% | 786-0 renal -63.9% | COLO 205 colon 0.164%
inactive: NCI-H226 lung 69.5% | NCI-H322M lung 62.3% | HOP-62 NSCLC 11.7%

N#Cc1c(-c2ccccc2)nc(SCC(=O)Nc2nc(-c3ccc(Cl)cc3)cs2)[nH]c1=O
inactive: NCI-H23 lung 84.1% | NCI-H226 lung 95.9% | NCI-H322M lung 97.9% | HOP-62 NSCLC 90.2% | NCI-H460 lung 106% | HOP-92 NSCLC 80.7% | NCI-H522 lung 77.6% | A549/ATCC NSCLC 94.6% | 786-0 renal 96.2% | COLO 205 colon 106%

O=C1c2cccc3cccc(c23)C(=O)N1Nc1nc(N2CCOCC2)nc(N2CCN(c3ccccc3)CC2)n1
active: HOP-92 NSCLC 7.52% | COLO 205 colon 3.51%
inactive: NCI-H23 lung 64% | NCI-H226 lung 57.5% | NCI-H322M lung 65.5% | HOP-62 NSCLC 46.3% | NCI-H460 lung 28.8% | NCI-H522 lung 29.9% | A549/ATCC NSCLC 53.1% | 786-0 renal 65.6%

COc1cc(CCC[P+](c2ccccc2)(c2ccccc2)c2ccccc2)c(OC)c2c1OCO2
inactive: NCI-H23 lung 19.3% | NCI-H226 lung 55.3% | NCI-H322M lung 85.3% | HOP-62 NSCLC 18.9% | NCI-H460 lung 31.8% | HOP-92 NSCLC 11.3% | A549/ATCC NSCLC 43.7% | 786-0 renal 31.2%
active: NCI-H522 lung 6.02% | COLO 205 colon -35.6%

CCCCNC(=O)Oc1ccc(/C(=C(\C)c2ccc(Cl)cc2)c2ccc(OCCN(CC)CC)cc2)cc1
inactive: NCI-H23 lung 85.6% | NCI-H226 lung 103% | NCI-H322M lung 87.9% | HOP-62 NSCLC 74.3% | NCI-H460 lung 72.6% | HOP-92 NSCLC 67.2% | NCI-H522 lung 98.4% | A549/ATCC NSCLC 61.6% | 786-0 renal 59.2% | COLO 205 colon 63.3%
